Screening data: PubChem, National Center for Advancing Translational Sciences (NCATS)
ERK EGF block = qHTS Assay for Inhibitors of the ERK Signaling Pathway using a Homogeneous Screening Assay; Stimulation with EGF | Potency, µM (doses to about 11.5 µM), most hits filed as inhibitors | HEK293-V1b, EGF-stimulated phospho-ERK AlphaScreen | hit rate 0.41% among 130,000; active = well fitted inhibition curve with a large enough effect; note: nearly all actives have a fitted effect of over 55% in size
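HEK293 cells stably expressing V1b receptor, serum-reduced (1% FBS) overnight, pretreated 30 min with compound, then stimulated 5 min with 25 nM EGF; phospho-ERK detected by AlphaScreen SureFire. AC50 from Hill fits, normalized to DMSO and EGF.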
Large screens that a line does not name were inactive. The sample as a whole holds a higher share of hits than the screen did.

Cc1cnc(CNc2nc(-c3ccc(C(=O)N(C)C)cc3)nc3ccccc23)cn1	none
Clc1ccc(/C=N/N2CCN(Cc3ccccc3Cl)CC2)cc1	none
COc1cc(NC(=O)O[C@@H]2C(=O)c3cc(Br)ccc3O[C@H]2c2ccc3c(c2)OCO3)cc(OC)c1OC	none
C=C1CC[C@H](O)C/C1=C/C=C1\CCC[C@]2(C)[C@H]1CC[C@H]2[C@@H](C)/C=C\[C@@H](C)C(C)C	none
O=C1Nc2ccc(Br)cc2/C1=C/C(=O)c1ccc2c(c1)OCO2	ERK EGF block 32µM
C=CCNC1=C(Cl)C(=O)c2ccccc2C1=O	none
CCNC(=O)[C@H](C)/C=C/C(NC(=O)OCc1ccccc1)c1ccc(C(=O)OC)cc1 (stereo not given in full)	none
CC1CCCN(CCCNC(=O)c2cc3c(Cl)nc4ccccc4c3s2)C1 (stereo not given)	none
CC(=O)Oc1cc(-c2coc3cc(OC(C)=O)c(OC(C)=O)c(OC(C)=O)c3c2=O)cc(OC(C)=O)c1OC(C)=O	none
c1cc2c(cc1C1CCCCC1)c1c3n2CCN[C@H]3CCC1	none
COC(=O)NC(C(=O)OC)(C(=O)OC)c1ccccc1	none
COc1ccc(Nc2nc(-c3ccc4c(c3)NC(=O)CO4)cs2)cc1	ERK EGF block 20µM
CN(C)c1ncc2nc(CCc3ccccc3)c(=O)n(-c3ccccc3)c2n1	none
COc1ccccc1-c1csc(NC(=O)c2ccc(N3C(=O)CCC3=O)cc2)n1	ERK EGF block 28.2µM
CCOc1ccc(Cc2nccc3cc(OCC)c(OCC)cc23)cc1OCC	none
O=C(COc1ccc(Cl)cc1Cl)N1CCN(c2ccccn2)CC1	none
CCCCC/C=C\C[C@@H](O)/C=C/C=C\CCC(=O)O	none
O=C1C(Cl)=C(Nc2ccc3cn[nH]c3c2)C(=O)c2ccccc21	ERK EGF block 16µM
CCOC(=O)C1=C(SCC)c2cc3c(n2C1=O)CCCC3	ERK EGF block 25µM
COC(=O)[C@H](COC(C)(C)C)NC(=O)O[C@@H]1C(=O)c2ccc(OC)cc2O[C@H]1c1cccc(C(F)(F)F)c1	none
C=CC[C@](C)(Nc1ccc(OC)cc1)C(=O)OCC	none
CCN(CC)CCCNC1=C(Cl)C(=O)c2ccccc2C1=O	none
C=CCOC(=O)N[C@@H](Cc1ccccc1)/C(C(=O)OC)=C(\C)NCc1ccccc1	none
COc1cccc([C@@H]2Oc3ccc(Br)cc3C(=O)[C@H]2OC(=O)NCCOc2ccccc2)c1	none
COc1cc2[nH]c(=S)nc(NCc3cccs3)c2cc1OC	none
O=[N+]([O-])c1cc(/C=N/N2CCN(c3ccccc3)CC2)ccc1Cl	none
CC1CCCC(C)N1/N=C/C=C/c1ccccc1[N+](=O)[O-] (stereo not given)	ERK EGF block 20µM
CCC(CC)Nc1ccc(C(CC(N)=O)NC(=O)Cc2ccc(Br)cc2)cc1[N+](=O)[O-] (stereo not given)	none
CC(C)C1NC(=O)[C@H](CCCCN)NC(=O)[C@@H](Cc2c[nH]c3ccccc23)NC(=O)[C@H](Cc2ccc(O)cc2)NC(=O)[C@H](C)N(C)C(=O)[C@H](Cc2ccccc2)NC1=O (stereo not given in full)	none
CC1=NN(c2ccccc2)C(=O)/C1=C\c1cn(C)c2ccccc12	ERK EGF block 14µM
COc1cc2c(cc1OC)-c1cc3cc(OC)c(OC)cc3c(=O)n1CC2	none
CCCCC/C=C\C/C=C\CCCCCCCCCC(=O)NC(C)C(=O)O (stereo not given)	none
COC(=O)[C@H](COC(C)(C)C)NC(=O)O[C@H]1C(=O)c2ccc(OC)cc2O[C@@H]1c1ccc2c(c1)OCO2	none
COc1ccc(-c2nc(C#N)c(NCCc3ccccc3)o2)cc1	ERK EGF block 28µM
CC(O)C#C[Si](C)(C)c1ccccc1 (stereo not given)	none
CCOC(=O)C1CCN(C(=O)c2ccccc2NS(=O)(=O)c2ccc(F)c(F)c2)CC1	none
CCCn1c(-c2ccc(F)cc2)nc2c(NCCN(C)C)nc(C)nc21	none
CC1(C)CC(N(Cc2ccc(F)cc2)C(=O)c2ccc(F)cc2)CCO1 (stereo not given)	none
Cc1cc(-c2ccc(N=Nc3ccc4c(S(=O)(=O)O)cc(S(=O)(=O)O)c(N)c4c3O)c(C)c2)ccc1N=Nc1ccc2c(S(=O)(=O)O)cc(S(=O)(=O)O)c(N)c2c1O	none
CCOC(=O)CC1=NN(c2ccccc2)C(=O)C1	none
O=C(N/N=C/c1ccc[nH]1)c1ccc(COc2cccc3cccnc23)cc1	ERK EGF block 25µM
CCCCC/C=C\C/C=C\C=C\[C@@H](O)C/C=C\CCCC(=O)O	none
CC(C)[C@@H](CC(=O)N[C@@H]1CCCC[C@H]1C(=O)N[C@H](CC(=O)N[C@@H](CCC(=O)O)CC(=O)O)Cc1c[nH]c2ccccc12)NC(=O)C[C@H](Cc1c[nH]c2ccccc12)NC(=O)[C@@H]1CNCC[C@H]1N	none
Cc1cccc(CNc2nc(-c3ccccc3CN(C)C)nc3ccccc23)c1	none
CC(Sc1cccc[n+]1[O-])C(=O)Nc1ccc([N+](=O)[O-])cc1Cl (stereo not given)	none
O=C(CSc1cccc[n+]1[O-])Nc1ccc(C(F)(F)F)cc1[N+](=O)[O-]	none
COCCc1ccc(OC[C@H](O)CNC(C)C)cc1	none
COc1ccc(-c2csc3ncnc(Nc4ccc(O)cc4)c23)cc1	ERK EGF block 28µM
CN=c1scc(-c2ccco2)n1/N=C/c1ccc(O)c(O)c1	none
COc1ccccc1NS(=O)(=O)c1cccc(C(=O)N/N=C/c2c(C)nn(-c3ccccc3)c2N2CCCC2)c1	none
COc1ccc(-c2nc(-c3cccnc3)no2)cc1	none
COC(=O)[C@H](COC(C)(C)C)NC(=O)O[C@@H]1Cc2cc(OC)ccc2O[C@H]1c1cccc(OC)c1	none
CC(=O)OCC1OC(Oc2cc(OC(C)=O)c3c(=O)cc(-c4ccc(OC(C)=O)c(OC(C)=O)c4)oc3c2)C(OC(C)=O)C(OC(C)=O)C1OC(C)=O (stereo not given)	none
COc1ccc(NC(NC(=O)c2cccnc2)C(Cl)(Cl)Cl)cc1 (stereo not given)	none
c1ccc(CNc2ccnc(-c3ccoc3)n2)cc1	none
C[C@]12C=CC(=O)C=C1CCC1C2C(=O)C[C@]2(C)C1CC[C@]2(O)C(=O)CO (stereo not given in full)	none
O=C(O)c1ccc(NC2=C(Cl)C(=O)c3ccccc3C2=O)cc1	ERK EGF block 10µM
CCCCC/C=C\C/C=C\CCCCCCCC(=O)NCC(=O)O	none
CCC1=C2CC[C@H]3C(=O)N(c4ccccc4)C(=O)[C@H]3[C@H]2[C@@]2(Cc3ccccc3)C(=O)N(CC(=O)OC)C(=O)N2C1=O	none
CCCCC/C=C\C\C=C/C=C/C=C/[C@@H](SCC(N)C(=O)NCC(=O)O)[C@@H](O)CCCC(=O)O (stereo not given in full)	none
CCc1ccc(/C=C2\Oc3cc(OS(C)(=O)=O)ccc3C2=O)cc1	none
N#Cc1ccc(CS(=O)(=O)c2nnnn2-c2ccccc2)cc1	none
CCn1c(SCc2nc3scc(-c4ccccc4)c3c(=O)[nH]2)nnc1-c1cccs1	ERK EGF block 25.1µM
CCCCCCCN[C@H]1CCC[C@@H]1CCCCCCC(=O)O	none
Nc1nc(SCc2ccc([N+](=O)[O-])cc2)c2ncn([C@@H]3O[C@H](CO)[C@H](O)[C@H]3O)c2n1	none
CC1OC(OC2C(OC3C(O[C@H]4CC[C@]5(C)C6C=C[C@]78OC[C@@]9(CC[C@@H](C)[C@H](C)C97)[C@H](O)C[C@@]8(C)[C@]6(C)CC[C@H]5C4(C)C)OC(C)C(O)C3O)OC(CO)C(O)C2O)C(O)C(O)C1O (stereo not given in full)	ERK EGF block 11.2µM
Cc1ccc(NN=C2c3ccccc3-c3ccccc32)cc1	none
O=c1cc(O)c2ccc(O)cc2o1	none
CCOC(=O)C1CCN(C2=C(NS(=O)(=O)c3ccc(Cl)cc3)C(=O)c3ccccc3C2=O)CC1	ERK EGF block 32µM
CCCCCCCc1cc2c(cn1)C(=O)C(C)(OC(C)=O)C(O)=C2Cl (stereo not given)	none
COc1cccc(CS(=O)(=O)c2nnnn2-c2ccc(F)cc2Br)c1	none
CCN(CC)c1ccc(/C=N/NC(=O)c2ccc(O)cc2)cc1	none
